How the values were obtained:
Assay in all cases: PBM binding z-score (relative to random genomic background probes); higher = stronger binding; sequences stand for … in GC…GCGATTGACAGCGTAGAATGAAGG
[1] = system: PPARg:RXRa DBDmut IVT, anti-RXR (DBD mutation: RXRa K156A/R161A, NR concentration 270 nM, RXRa partner concentration 90 nM)
How it was run: (§1)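 Scanned fluorescence from custom Agilent 4×180K protein-binding microarrays was regression-normalized. Binding z-scores use random background probes as reference. Ligand-free nuclear receptor dimers were incubated on the arrays for 1 h and detected with antibodies against each partner (one per run).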

[2] = system: PPARg:RXRa IVT, anti-PPARg (NR concentration 270 nM, RXRa partner concentration 90 nM)
How it was run: as §1

[3] = system: PPARg DBDmut:RXRa IVT, anti-PPARg (DBD mutation: PPARg1 K132A/R137A, NR concentration 270 nM, RXRa partner concentration 90 nM)
How it was run: as §1

[4] = system: PPARg DBDmut IVT, anti-PPARg (DBD mutation: PPARg1 K132A/R137A, NR concentration 270 nM)
How it was run: as §1

[5] = system: PPARg homodimer (NR concentration 180 nM)
How it was run: as §1

[6] = system: PXR:RXRa (NR concentration 270 nM, RXRa partner concentration 90 nM)
How it was run: as §1

[7] = system: PXR homodimer (NR concentration 270 nM)
How it was run: as §1

[8] = system: RARa:RXR (NR concentration 270 nM, RXRa partner concentration 90 nM)
How it was run: as §1

[9] = system: RARa homodimer (NR concentration 270 nM)
How it was run: as §1

[10] = system: RARb:RXRa (NR concentration 270 nM, RXRa partner concentration 90 nM)
How it was run: as §1

[11] = system: RARb homodimer (NR concentration 270 nM)
How it was run: as §1

[12] = system: RARg:RXRa (NR concentration 270 nM, RXRa partner concentration 90 nM)
How it was run: as §1

[13] = system: RARg homodimer (NR concentration 270 nM)
How it was run: as §1

[14] = system: RXRa DBDmut IVT, anti-RXR (DBD mutation: RXRa K156A/R161A, NR concentration 90 nM)
How it was run: as §1

[15] = system: RXRa homodimer (NR concentration 180 nM)
How it was run: as §1

[16] = system: THRa:RXRa (NR concentration 90 nM, RXRa partner concentration 90 nM)
How it was run: as §1

[17] = system: THRa homodimer (NR concentration 90 nM)
How it was run: as §1

[18] = system: VDR homodimer (NR concentration 270 nM)
How it was run: as §1

| Sequence | PBM binding z-score [1] | PBM binding z-score [2] | PBM binding z-score [3] | PBM binding z-score [4] | PBM binding z-score [5] | PBM binding z-score [6] | PBM binding z-score [7] | PBM binding z-score [8] | PBM binding z-score [9] | PBM binding z-score [10] | PBM binding z-score [11] | PBM binding z-score [12] | PBM binding z-score [13] | PBM binding z-score [14] | PBM binding z-score [15] | PBM binding z-score [16] | PBM binding z-score [17] | PBM binding z-score [18] |
| --- | --- | --- | --- | --- | --- | --- | --- | --- | --- | --- | --- | --- | --- | --- | --- | --- | --- | --- |
| GCTTACGGGTCAAAGATTATAGCATGAATAGAAT | 3.85 | 3.76 | 1.41 | 1.16 | 1.35 | 3.23 | -0.0668 | 4.47 | 0.373 | 3.39 | 2.21 | 4.65 | 4.34 | 2.38 | 5.43 | 2.21 | -0.519 | 0.811 |
| CGTCCAGGGTCAGAGAGGTCAGTGAATGCCGAGT | 1.59 | 2.32 | -0.324 | -0.926 | 3.95 | 6.01 | 9.1 | 5.52 | 1.6 | 4.77 | 5.27 | 6.18 | 6.48 | 2.79 | 6.28 | 4.29 | 2.13 | 5.45 |
| CTCGAAAGGTCGTGCTCAGGTGAGTATACCAAAC | 0.806 | 1.92 | 0.159 | 0.522 | 2.26 | 3.47 | -0.155 | 4.39 | 0.399 | 3.9 | 2.75 | 5.07 | 3.86 | 2.05 | 4.63 | 4.17 | 1.08 | 1.2 |
| TGACCAAGGTGAGCTGAGGTCGTTGATCCAACTC | 0.169 | 1.43 | 0.123 | -1.59 | -0.0589 | 4.67 | 0.0412 | 1.84 | -0.758 | 1.69 | 1.63 | 1.46 | 1.17 | -0.41 | 1.52 | 4.69 | 1.8 | 1.7 |
| TAGCTTAGGTCATGCGGGCCAGTATAGTGTCGGC | 1.52 | 1.65 | 1.35 | 0.321 | 1.44 | 1.85 | -0.011 | 2.73 | -0.0276 | 3.87 | 3.21 | 3.97 | 4.75 | 1.31 | 2.97 | 3.6 | 2.34 | 0.954 |
| TCATATAGGTAATACAGGTAAAAGTCGGCATCTA | 4.07 | 2.77 | 1.1 | 1.94 | 1.08 | 0.705 | 0.364 | 0.922 | 1.47 | 0.572 | -0.0506 | 0.506 | 0.536 | 1.9 | 1.21 | 0.497 | 0.159 | 0.0521 |
| TCATATGGGTAATACAGGTGAAAGTCGGCATCTA | 3.38 | 2.88 | 1.3 | 0.765 | 0.704 | 0.281 | -0.317 | 0.653 | 0.182 | 0.214 | 0.197 | 0.414 | 0.489 | 0.75 | 0.794 | 0.846 | -0.109 | -0.42 |
| CCTATTGGGCCAAAGGTCATTGATTCCAATGCTC | 4.3 | 6.28 | -0.0108 | 0.0368 | 4.43 | 5.28 | 2.34 | 6.32 | 1.8 | 4.42 | 4.43 | 5.85 | 4.73 | 1.62 | 6.7 | 3.29 | 0.647 | 2.85 |
| ACTAGCAGGCCAAGGGTCAGTCAAGATTAGTCCG | 0.997 | 2.79 | -0.401 | -0.926 | 1.54 | 1.69 | -0.439 | 2.56 | -0.0893 | 2.85 | 3.52 | 3.02 | 2.76 | 0.119 | 2.52 | 1.75 | -0.147 | 0.29 |
| CCTCGGAGGACTACAGGAGGTCAGAGCTGCCAGA | -0.516 | -0.34 | -1.03 | -2.28 | 0.985 | 2.04 | 0.121 | 2.24 | -0.496 | 1.93 | 2.9 | 2.37 | 2.06 | -0.895 | 1.93 | 2.55 | 0.263 | 0.359 |
| TCTTGTAGATCGGCAGGTTAAGAAAGCTGGCCAA | 1.25 | 0.377 | -0.018 | -0.268 | 0.0916 | 0.349 | -0.293 | 0.55 | -0.734 | 0.257 | 0.124 | -0.0429 | -0.399 | 0.729 | 0.269 | 0.308 | -0.309 | -0.0576 |
| GTACCACGGTGAATAGGTCGTTGATGAGTAGGCG | -0.0107 | 0.889 | -0.572 | -0.695 | 0.25 | 0.0182 | -0.47 | 0.233 | -0.371 | 0.587 | 0.859 | 0.755 | 0.261 | -0.3 | 0.707 | 0.209 | -0.565 | 0.098 |
| TCTAGTAGATCAGCAGGTTAAGAAAGCTGGCCAA | 1.99 | 0.125 | -0.189 | -1.02 | 0.292 | 0.255 | -0.699 | 0.387 | -0.353 | 0.266 | -0.0798 | -0.00824 | -0.453 | 0.645 | 0.438 | 0.0763 | -1.15 | -0.213 |
| TCTGCTAGGTCAACGATGATCAGCTAATCTGCTA | 4.26 | 4.06 | 0.35 | 0.888 | 0.451 | 0.896 | -0.713 | 1.77 | -0.998 | 3.99 | 2.72 | 3.81 | 4.38 | 1.04 | 2.78 | 2.64 | 0.449 | -0.153 |
